Data published in PubChem BioAssay (NCI).
The panel holds about 83,000 compounds, 20% with a hit somewhere; the sample as a whole holds those more often.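 Cells were grown in 96-well plates and exposed to the test compound at a single concentration for 48 hours; results are reported as percent growth, with values below 10 considered active.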 Activity calls are given as the source filed them.

Legend:
Experiment in all cases: NCI-60 one-dose screen, 48 h (100 = growth as untreated, 0 = no growth, -100 = all killed)
Settings in all cases: 10 µM unless noted
NCI-H226 lung = tested on: NCI-H226 lung
NCI-H322M lung = tested on: NCI-H322M lung
HOP-62 NSCLC = tested on: HOP-62 NSCLC
NCI-H460 lung = tested on: NCI-H460 lung
HOP-92 NSCLC = tested on: HOP-92 NSCLC
NCI-H522 lung = tested on: NCI-H522 lung
A549/ATCC NSCLC = tested on: A549/ATCC NSCLC
786-0 renal = tested on: 786-0 renal
COLO 205 colon = tested on: COLO 205 colon
DU-145 prostate = tested on: DU-145 prostate
K-562 leukemia = tested on: K-562 leukemia
MALME-3M melanoma = tested on: MALME-3M melanoma
MDA-MB-231 breast = tested on: MDA-MB-231 breast
RXF 393 renal = tested on: RXF 393 renal
SF-268 CNS = tested on: SF-268 CNS
SF-295 CNS = tested on: SF-295 CNS
SF-539 CNS = tested on: SF-539 CNS
UACC-257 melanoma = tested on: UACC-257 melanoma
M14 melanoma = tested on: M14 melanoma
HCT-15 colon = tested on: HCT-15 colon

Measured: growth

COc1cc(N=Cc2sc(Nc3nccs3)nc2O)cc(OC)c1OC
inactive: NCI-H226 lung 79.5% | NCI-H322M lung 74% | HOP-62 NSCLC 80.1% | NCI-H460 lung 69.9% | HOP-92 NSCLC 72.8% | NCI-H522 lung 93.6% | A549/ATCC NSCLC 95.6% | 786-0 renal 96.6% | COLO 205 colon 99.6% | DU-145 prostate 93.3% | K-562 leukemia 84.4% | MALME-3M melanoma 79.2% | MDA-MB-231 breast 79.1% | RXF 393 renal 99.5% | SF-268 CNS 78.8% | SF-295 CNS 69.9% | SF-539 CNS 90.5% | UACC-257 melanoma 92.6% | M14 melanoma 79.9% | HCT-15 colon 71.4%

Clc1ccc2c(OCCCN3CCOCC3)c3oc4ccccc4c3nc2c1
inactive: NCI-H226 lung 33.7% | NCI-H322M lung 36% | HOP-62 NSCLC 63.6% | NCI-H460 lung 10.5% | HOP-92 NSCLC 45.3% | NCI-H522 lung 29% | A549/ATCC NSCLC 33.5% | 786-0 renal 27.4% | COLO 205 colon 12.8% | DU-145 prostate 22.9% | K-562 leukemia 19.8% | MALME-3M melanoma 12.5% | MDA-MB-231 breast 32.3% | RXF 393 renal 26.7% | SF-268 CNS 38.3% | SF-295 CNS 26% | SF-539 CNS 22.9% | UACC-257 melanoma 59.8% | M14 melanoma 30.3% | HCT-15 colon 20.3%

COc1ccc2[nH]cc(-c3cc(N)n4nc(-c5c[nH]c6ccc(OC)cc56)cc4n3)c2c1
active: NCI-H460 lung -84.6% | A549/ATCC NSCLC -5.78% | 786-0 renal -86.4% | COLO 205 colon -54.3% | DU-145 prostate -10.5% | K-562 leukemia -35.5% | MALME-3M melanoma -68.4% | MDA-MB-231 breast -12.6% | RXF 393 renal -50.6% | SF-268 CNS -30% | SF-539 CNS -89.7% | UACC-257 melanoma -21.8% | M14 melanoma -78.3% | HCT-15 colon 1.36%
inactive: NCI-H226 lung 36.8% | NCI-H322M lung 25.4% | HOP-62 NSCLC 76.2% | HOP-92 NSCLC 79.1% | NCI-H522 lung 53.9% | SF-295 CNS 25.2%

COc1ccc(NC2=C(Cl)C(=O)C(C)=C(C)C2=O)cc1OC
inactive: NCI-H226 lung 92.6% | NCI-H322M lung 101% | HOP-62 NSCLC 99.6% | NCI-H460 lung 96% | HOP-92 NSCLC 130% | NCI-H522 lung 84.7% | A549/ATCC NSCLC 87.2% | 786-0 renal 107% | COLO 205 colon 110% | DU-145 prostate 104% | K-562 leukemia 60% | MALME-3M melanoma 99.7% | MDA-MB-231 breast 44.9% | RXF 393 renal 108% | SF-268 CNS 93.5% | SF-295 CNS 101% | SF-539 CNS 94.7% | UACC-257 melanoma 95.1% | M14 melanoma 95.7% | HCT-15 colon 96.1%

COc1cc(OC)c(C2SCC(=O)N2Nc2ncnc3ccccc23)cc1OC (stereo not given)
inactive: NCI-H226 lung 107% | NCI-H322M lung 96.4% | HOP-62 NSCLC 100% | NCI-H460 lung 111% | HOP-92 NSCLC 147% | NCI-H522 lung 98.9% | A549/ATCC NSCLC 104% | 786-0 renal 104% | COLO 205 colon 113% | DU-145 prostate 106% | K-562 leukemia 105% | MALME-3M melanoma 96.2% | MDA-MB-231 breast 98.8% | RXF 393 renal 124% | SF-268 CNS 107% | SF-295 CNS 102% | SF-539 CNS 95.3% | UACC-257 melanoma 108% | M14 melanoma 107% | HCT-15 colon 103%

COC(=O)C(Cc1ccccc1)NS(=O)(=O)/N=C1\NC(=O)NC1=C(Cl)Cl (stereo not given)
inactive: NCI-H226 lung 107% | NCI-H322M lung 91.4% | HOP-62 NSCLC 101% | NCI-H460 lung 97.6% | HOP-92 NSCLC 49.9% | NCI-H522 lung 96.2% | A549/ATCC NSCLC 105% | 786-0 renal 77% | COLO 205 colon 133% | DU-145 prostate 105% | K-562 leukemia 91.8% | MALME-3M melanoma 94.8% | MDA-MB-231 breast 101% | RXF 393 renal 119% | SF-268 CNS 82.9% | SF-295 CNS 99.5% | SF-539 CNS 54% | UACC-257 melanoma 91% | M14 melanoma 92.9% | HCT-15 colon 99.5%

COc1ccc(/C=C/C(=O)c2ccc(NC(=O)CSc3nnc(-c4ccc5nc(-c6ccc(Cl)cc6)[nH]c5c4)o3)cc2)cc1
inactive: NCI-H226 lung 87.6% | NCI-H322M lung 103% | HOP-62 NSCLC 103% | NCI-H460 lung 102% | HOP-92 NSCLC 102% | NCI-H522 lung 79.1% | A549/ATCC NSCLC 105% | 786-0 renal 99.6% | COLO 205 colon 118% | DU-145 prostate 108% | K-562 leukemia 87.3% | MALME-3M melanoma 93.5% | MDA-MB-231 breast 98.4% | RXF 393 renal 107% | SF-268 CNS 114% | SF-295 CNS 100% | SF-539 CNS 94.3% | UACC-257 melanoma 110% | M14 melanoma 106% | HCT-15 colon 94.9%

CC(=O)Oc1ccccc1C(=O)Nc1cc(C(C)C)ccc1C
inactive: NCI-H322M lung 11.7% | HOP-62 NSCLC 19.6% | A549/ATCC NSCLC 13.1% | 786-0 renal 25.6% | COLO 205 colon 92.7% | DU-145 prostate 23.1% | SF-268 CNS 19.8% | SF-295 CNS 11.3% | SF-539 CNS 15.6% | M14 melanoma 33.2% | HCT-15 colon 14%
active: NCI-H226 lung 9.84% | NCI-H460 lung 9.6% | HOP-92 NSCLC -19.5% | NCI-H522 lung 4.56% | K-562 leukemia 7.45% | MALME-3M melanoma -6.69% | MDA-MB-231 breast 7.22% | RXF 393 renal -2.41% | UACC-257 melanoma -9.44%

N#Cc1c(-c2ccc(Cl)cc2)nc(SCc2ccccc2)nc1N1CCNCC1
active: NCI-H460 lung -45.6% | COLO 205 colon -8% | K-562 leukemia 0.363%
inactive: NCI-H226 lung 89.4% | NCI-H322M lung 79.6% | HOP-62 NSCLC 78.9% | HOP-92 NSCLC 21.8% | NCI-H522 lung 92.4% | A549/ATCC NSCLC 66.7% | 786-0 renal 64.3% | DU-145 prostate 63.8% | MALME-3M melanoma 84.4% | MDA-MB-231 breast 44.2% | RXF 393 renal 74.4% | SF-268 CNS 74.2% | SF-295 CNS 94.3% | SF-539 CNS 75.6% | UACC-257 melanoma 97.3% | M14 melanoma 82.1% | HCT-15 colon 13.2%

Nc1cc(-c2c[nH]c3ccccc23)nc2cc(-c3c[nH]c4ccccc34)nn12
active: NCI-H460 lung 4.94% | K-562 leukemia 4.17% | HCT-15 colon 6.35%
inactive: NCI-H226 lung 67.3% | NCI-H322M lung 80.8% | HOP-62 NSCLC 95.3% | HOP-92 NSCLC 72.5% | NCI-H522 lung 43% | A549/ATCC NSCLC 58.3% | 786-0 renal 46.8% | COLO 205 colon 49.4% | DU-145 prostate 40.2% | MALME-3M melanoma 64.5% | MDA-MB-231 breast 48.2% | RXF 393 renal 38.2% | SF-268 CNS 75.2% | SF-295 CNS 34.8% | SF-539 CNS 32.4% | UACC-257 melanoma 70.2% | M14 melanoma 29.3%

C/C(=N\NC(N)=O)c1c(O)sc(=O)[nH]c1=O
inactive: NCI-H226 lung 101% | NCI-H322M lung 97.3% | HOP-62 NSCLC 96.6% | NCI-H460 lung 106% | HOP-92 NSCLC 104% | NCI-H522 lung 98.7% | A549/ATCC NSCLC 98.4% | 786-0 renal 104% | COLO 205 colon 108% | DU-145 prostate 110% | K-562 leukemia 105% | MALME-3M melanoma 97.5% | MDA-MB-231 breast 102% | RXF 393 renal 107% | SF-268 CNS 104% | SF-295 CNS 96.3% | SF-539 CNS 94.6% | UACC-257 melanoma 96.5% | M14 melanoma 98.8% | HCT-15 colon 97.1%

NS(=O)(=O)c1cccc(Nc2nc(SCC(=O)c3ccc(Br)cc3)nc3ccccc23)c1
inactive: NCI-H322M lung 97.6% | HOP-62 NSCLC 59.5% | NCI-H460 lung 38.5% | HOP-92 NSCLC 38.2% | NCI-H522 lung 40.8% | A549/ATCC NSCLC 60.3% | 786-0 renal 14.2% | COLO 205 colon 75.8% | DU-145 prostate 69.4% | K-562 leukemia 44.7% | MALME-3M melanoma 54.7% | MDA-MB-231 breast 64.5% | RXF 393 renal 24.5% | SF-268 CNS 32.8% | SF-295 CNS 17.4% | SF-539 CNS 72% | UACC-257 melanoma 96.1% | M14 melanoma 80.2% | HCT-15 colon 67.4%
active: NCI-H226 lung 4.97%

CCN1C(=S)N(c2ccccc2)C2NC(=O)N(/N=C/C=C/c3ccccc3OC)C21 (stereo not given)
inactive: NCI-H226 lung 98.9% | NCI-H322M lung 94.9% | HOP-62 NSCLC 80.6% | NCI-H460 lung 89.2% | HOP-92 NSCLC 72.3% | NCI-H522 lung 89% | A549/ATCC NSCLC 87.9% | 786-0 renal 96.1% | COLO 205 colon 122% | DU-145 prostate 101% | K-562 leukemia 59.2% | MALME-3M melanoma 87.2% | MDA-MB-231 breast 71.9% | RXF 393 renal 92.4% | SF-268 CNS 93.9% | SF-295 CNS 87.9% | SF-539 CNS 86.3% | UACC-257 melanoma 102% | M14 melanoma 92.6% | HCT-15 colon 67.6%

COc1cc(-c2ccc3ncnc(NC(C)c4ccccc4)c3c2)cnc1OC (stereo not given)
inactive: NCI-H226 lung 52.8% | NCI-H322M lung 15.4% | HOP-62 NSCLC 44.4% | NCI-H460 lung 64.5% | HOP-92 NSCLC 20.1% | NCI-H522 lung 40.9% | A549/ATCC NSCLC 41.9% | 786-0 renal 44.2% | COLO 205 colon 72.9% | DU-145 prostate 37.2% | K-562 leukemia 76.3% | MALME-3M melanoma 56.3% | MDA-MB-231 breast 36.1% | RXF 393 renal 26% | SF-268 CNS 44.9% | SF-295 CNS 37.1% | SF-539 CNS 47.2% | UACC-257 melanoma 78.8% | M14 melanoma 68% | HCT-15 colon 52.9%

O=C(CN1C(=O)/C(=C/c2ccccc2)SC1=S)N1CCOCC1
inactive: NCI-H226 lung 105% | NCI-H322M lung 91.9% | HOP-62 NSCLC 97% | NCI-H460 lung 105% | HOP-92 NSCLC 102% | NCI-H522 lung 68.2% | A549/ATCC NSCLC 97.4% | 786-0 renal 92.3% | COLO 205 colon 116% | DU-145 prostate 103% | K-562 leukemia 77.4% | MALME-3M melanoma 83.6% | MDA-MB-231 breast 95.2% | RXF 393 renal 105% | SF-268 CNS 102% | SF-295 CNS 103% | SF-539 CNS 95.8% | UACC-257 melanoma 95.8% | M14 melanoma 88.5% | HCT-15 colon 88.2%
